# Test results from PubChem BioAssay (NCATS).
# Unmarked numbers belong to inactive results. Results filed as inconclusive are left out. Entries that show only a call come without a potency. Activity calls are given as the source filed them. Calls come from the whole dose curve; as a rule, active = well fitted curve in the direction sought with a large enough effect; inconclusive = small, poorly fitted or top-dose-only effect, or another doubt; inactive = no such curve, though single readings can be large; an effect the other way counts as inactive or inconclusive.
# Experiments:
# [1] = Cellular Toxicity (caspase-3) HepG2 (AID 654);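 note: cells exposed to compound for 16 hours before reading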
# In short: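 Concentration-response AC50 values reflect caspase-3/7 induction in HepG2 cells after 16 hours of compound exposure, quantified by luminescence from liberated aminoluciferin and referenced to 100 uM tamoxifen as full stimulation.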
# [2] = Cellular Toxicity (caspase-3) Jurkat (AID 655); conditions: Jurkat caspase-3 activation, luminescence, DMSO = 0%, tamoxifen = 100%; at 92.2 µM (top of the series);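 note: cells exposed to compound for 16 h at 37 °C before reading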
# In short: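 Jurkat cells (5000/well) in complete medium were treated with compounds for 16 hr at 37 °C, then Caspase-Glo 3/7 luminescence was read after 20 min at room temperature. Data normalized to DMSO (basal) and 100 uM tamoxifen (100%); AC50 from Hill fit.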
# [3] = Cellular Toxicity (caspase-3) HUV-EC-C (AID 656)
# In short: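 HUV-EC-C endothelial cells, 1000/well, were pre-incubated 5 hr at 37°C, then exposed to compounds for 16 hr at 37°C. Caspase-Glo 3/7 luminescence was read after 20 min at room temperature. AC50 came from Hill fits, normalized to DMSO and 100 uM tamoxifen.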
# [4] = Cellular Toxicity (caspase-3) SHSY5Y (AID 657)
# In short: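 SH-SY5Y human neuroblastoma cells (1500/well) were treated with compounds for 16 h at 37 °C, then Caspase-Glo 3/7 luminescence was read after 1 h at room temperature. Data normalized to DMSO and 10 uM staurosporine; AC50 from Hill fits.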
# [5] = Cellular Toxicity (caspase-3) BJ (AID 658)
# In short: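 Caspase-Glo 3/7 luminescence, read 1 hr after reagent at room temperature, in normal BJ fibroblasts exposed 16 hours at 37 °C. AC50 values from Hill-equation concentration-response, scaled between DMSO basal and 10 uM staurosporine as 100%.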
# [6] = Cellular Toxicity (caspase-3) MRC-5 (AID 659)
# In short: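 Luminescent Caspase-Glo 3/7 read-out (1 h, room temperature) after a 16 h, 37 °C compound exposure of MRC-5 lung fibroblasts at 1500 cells/well. Concentration-response AC50 from Hill equation; 0% DMSO, 100% 10 uM staurosporine.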
# [7] = Cellular Toxicity (caspase-3) Mesangial (AID 660);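 note: combined caspase 3 and 7 activity read by Caspase-Glo luminescence; cells exposed to compound for 16 h before the caspase read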
# In short: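 AC50 values come from Hill-equation fits of caspase 3/7 activation, measured as Caspase-Glo luminescence in human glomerular mesangial cells exposed to compound for 16 h at 37 °C; 100% set by 100 uM tamoxifen.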
# [8] = Cellular Toxicity (caspase-3) SK-N-SH (AID 661)
# In short: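 Apoptosis readout in SK-N-SH neuroblastoma: Caspase-Glo 3/7 luminescence following 16 hr treatment in complete culture medium. Normalization used DMSO and 10 uM staurosporine controls.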
# [9] = Cellular Toxicity (caspase-3) H-4-II-E (AID 663); conditions: Potency: caspase-3 activation;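 note: cells exposed to compound for 16 hr before readout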
# In short: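 Caspase 3/7 activation measured by luminescent aminoluciferin substrate cleavage after 16 hr compound treatment of H-4-II-E cells in complete medium. Increase normalized between DMSO (basal) and 100 uM tamoxifen (100%); Hill-equation AC50 from concentration-response.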
# [10] = Cellular Toxicity (caspase-3) Hek293 (AID 664);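 note: cells exposed to compound for 16 h at 37 °C before readout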
# In short: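 Apoptosis readout: Caspase-Glo 3/7 signal in human HEK293 cells following 16-hour compound incubation. Responses scaled between DMSO baseline and 100 uM tamoxifen.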
# [11] = Cellular Toxicity (caspase-3) N2a (AID 665);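 note: compound exposure lasted 16 h at 37 °C before readout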
# In short: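 Concentration-response qHTS: compound-induced caspase-3/7 luminescence in N2a cells (16 h, 37 °C), relative to DMSO and 10 uM staurosporine controls; AC50 obtained using the standard Hill equation.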
# [12] = Cellular Toxicity (caspase-3) NIH 3T3 (AID 666)
# In short: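 Activity: caspase-3/7 induction, NIH 3T3 cells, 16 hr treatment at 37°C, luminescent Caspase-Glo detection; AC50 via Hill equation.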
# [13] = Cellular Toxicity (caspase-3) Renal Proximal Tubule (AID 667);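 note: cells exposed to compound for 16 hours at 37 °C before detection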
# In short: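 Primary rat proximal tubule cells, 1000/well, 5 h plating at 37 °C, then compound 16 h at 37 °C. Caspase-Glo 3/7 reagent, 1 h RT, luminescence. Normalized to DMSO (basal) and 10 uM staurosporine (100%); Hill-fit AC50.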
# [14] = target: Cytochrome P450 3A4 (Homo sapiens) (UniProt P08684); assay: qHTS Assay for Inhibitors and Substrates of Cytochrome P450 3A4 (AID 884); note: nearly all actives have a fitted effect of over 50% in size
# In short: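 Luminescent readout of luciferin produced by CYP3A4 (20 nM) dealkylation of Luciferin-PPXE, 25 uM (its KM). NADPH-driven reaction ran 60 min at RT after 10 min compound preincubation; data scaled to 57 uM ketoconazole as 100% inhibition.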
# [15] = target: Cytochrome P450 2C9 (Homo sapiens) (UniProt P11712); assay: qHTS Assay for Inhibitors and Substrates of Cytochrome P450 2C9 (AID 883); note: nearly all actives have a fitted effect of over 60% in size
# In short: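 Luminescent read-out of deoxyluciferin hydroxylation, normalized to 57uM sulphaphenazole (AC100). Reaction: 10nM enzyme, 100uM Luciferin-H (equal to KM), 25mM KPO4, 10 min compound preincubation, then 60 min with NADPH regeneration, both at 37C.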
# [16] = target: Cytochrome P450 3A4 (Homo sapiens) (UniProt P08684); assay: qHTS Assay for Activators of Cytochrome P450 3A4 (AID 885); note: nearly all actives have a fitted effect of over 65% in size
# In short: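 Human CYP3A4 dealkylates Luciferin-PPXE to luciferin, which luciferase detection converts to light. Substrate was at its KM (25uM), buffer 200mM KPO4, reaction 60 min at RT.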
# [17] = target: Cytochrome P450 2D6 (Homo sapiens) (UniProt P10635); assay: qHTS Assay for Inhibitors and Substrates of Cytochrome P450 2D6 (AID 891); conditions: recombinant CYP2D6, luciferin-ME EGE luminescence; note: potency is the fitted concentration of half-maximal effect; nearly all actives have a fitted effect of over 60% in size
# In short: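 Luminescent read-out of luciferin formed by 5 nM human CYP2D6 demethylating 30 uM Luciferin-ME EGE (Km level) over 60 min at room temperature after NADPH regeneration addition. Data normalized to full inhibition by 1.43 uM quinidine.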
# Chain of Cytochrome P450 3A4 (Homo sapiens) (P08684 whole entry, looked up): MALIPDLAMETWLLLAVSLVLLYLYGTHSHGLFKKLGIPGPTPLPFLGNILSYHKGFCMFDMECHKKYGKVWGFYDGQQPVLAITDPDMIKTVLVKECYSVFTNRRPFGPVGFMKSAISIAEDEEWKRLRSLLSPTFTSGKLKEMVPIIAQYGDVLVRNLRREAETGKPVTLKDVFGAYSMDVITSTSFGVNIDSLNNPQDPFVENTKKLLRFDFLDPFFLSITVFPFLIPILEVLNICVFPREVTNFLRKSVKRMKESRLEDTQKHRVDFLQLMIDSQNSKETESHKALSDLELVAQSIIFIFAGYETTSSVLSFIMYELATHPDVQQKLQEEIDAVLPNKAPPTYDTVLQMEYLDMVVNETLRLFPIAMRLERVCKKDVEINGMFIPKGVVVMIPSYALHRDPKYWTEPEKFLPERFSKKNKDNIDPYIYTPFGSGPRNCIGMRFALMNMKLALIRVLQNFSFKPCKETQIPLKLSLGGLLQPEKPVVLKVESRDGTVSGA
# Chain of Cytochrome P450 2D6 (Homo sapiens) (P10635 whole entry, looked up): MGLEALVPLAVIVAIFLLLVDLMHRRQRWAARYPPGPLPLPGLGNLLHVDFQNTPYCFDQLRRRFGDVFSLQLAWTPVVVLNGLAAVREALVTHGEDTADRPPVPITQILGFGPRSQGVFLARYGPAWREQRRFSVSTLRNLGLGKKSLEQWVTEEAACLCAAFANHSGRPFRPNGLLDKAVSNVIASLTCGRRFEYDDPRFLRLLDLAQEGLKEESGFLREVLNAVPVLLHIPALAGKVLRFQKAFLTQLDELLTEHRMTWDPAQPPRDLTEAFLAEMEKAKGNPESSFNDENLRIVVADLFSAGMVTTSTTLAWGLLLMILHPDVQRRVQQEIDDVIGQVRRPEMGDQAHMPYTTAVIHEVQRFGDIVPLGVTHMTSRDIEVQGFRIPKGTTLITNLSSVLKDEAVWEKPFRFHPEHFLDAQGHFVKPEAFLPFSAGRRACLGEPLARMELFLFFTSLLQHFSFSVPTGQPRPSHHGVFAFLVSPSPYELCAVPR
# Chain of Cytochrome P450 2C9 (Homo sapiens) (P11712 whole entry, looked up): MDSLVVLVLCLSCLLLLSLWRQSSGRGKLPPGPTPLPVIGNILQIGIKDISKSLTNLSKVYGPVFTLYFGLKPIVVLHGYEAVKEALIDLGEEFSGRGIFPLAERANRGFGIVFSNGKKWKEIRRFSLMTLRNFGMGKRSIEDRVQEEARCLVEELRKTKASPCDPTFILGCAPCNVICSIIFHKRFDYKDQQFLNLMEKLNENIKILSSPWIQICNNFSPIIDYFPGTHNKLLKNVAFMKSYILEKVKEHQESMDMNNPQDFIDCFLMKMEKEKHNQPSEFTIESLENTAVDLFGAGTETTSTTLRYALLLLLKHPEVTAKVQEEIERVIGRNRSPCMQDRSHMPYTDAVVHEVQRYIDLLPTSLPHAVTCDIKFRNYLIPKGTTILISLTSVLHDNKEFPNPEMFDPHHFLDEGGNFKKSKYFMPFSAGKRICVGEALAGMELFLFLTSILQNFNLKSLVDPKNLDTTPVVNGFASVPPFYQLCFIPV
structure (smiles),measurement,setting,value
O=C(O)c1ccc(S(=O)(=O)N(Cl)Cl)cc1,outcome,[1],inactive
same,caspase-3 activation,[2],0.943%
same,outcome,[3],inactive
same,outcome,[4],inactive
same,outcome,[5],inactive
same,outcome,[6],inactive
same,outcome,[7],inactive
same,outcome,[8],inactive
same,Potency,[9],inactive
same,outcome,[10],inactive
same,outcome,[11],inactive
same,outcome,[12],inactive
same,outcome,[13],inactive
same,Potency,[14],inactive
CC(C)NCC(O)c1ccc2ccccc2c1 (configuration not stated),Potency,[14],inactive
CCOC(=O)[C@H](CCc1ccccc1)N[C@@H](C)C(=O)N1[C@H](C(=O)O)C[C@H]2CCCC[C@@H]21,Potency,[14],inactive
Cc1cc(C)cc(OCC2CNC(=O)O2)c1 (configuration not stated),Potency,[14],inactive
C[C@H]1[C@H]2CC[C@H]3[C@@H]4CC=C5C[C@@H](N(C)C)CC[C@]5(C)[C@H]4CC[C@]23CN1C,Potency,[14],inactive
O=C(CCCN1CC=C(n2c(=O)[nH]c3ccccc32)CC1)c1ccc(F)cc1,Potency,[15],inactive
same,outcome,[16],inactive
same,Potency,[17],3.16 µM (active)
COc1ccc(C(Cl)=C(c2ccc(OC)cc2)c2ccc(OC)cc2)cc1,outcome,[1],inactive
same,caspase-3 activation,[2],2.72%
same,outcome,[3],inactive
same,outcome,[4],inactive
same,outcome,[5],inactive
same,outcome,[6],inactive
same,outcome,[7],inactive
same,outcome,[8],inactive
same,Potency,[9],inactive
same,outcome,[10],inactive
same,outcome,[11],inactive
same,outcome,[12],inactive
same,outcome,[13],inactive
same,Potency,[14],inactive
Oc1c(Cl)cc(Cl)c(Cl)c1Cc1c(O)c(Cl)cc(Cl)c1Cl,outcome,[1],inactive
same,outcome,[3],inactive
same,outcome,[4],inactive
same,outcome,[5],inactive
same,outcome,[6],inactive
same,outcome,[7],inactive
same,outcome,[8],inactive
same,Potency,[9],inactive
same,outcome,[10],inactive
same,outcome,[11],inactive
same,outcome,[12],inactive
same,outcome,[13],inactive
OC[C@H]1O[C@@H]2O[C@H]3[C@H](O)[C@@H](O)[C@@H](O[C@H]4[C@H](O)[C@@H](O)[C@@H](O[C@H]5[C@H](O)[C@@H](O)[C@@H](O[C@H]6[C@H](O)[C@@H](O)[C@@H](O[C@H]7[C@H](O)[C@@H](O)[C@@H](O[C@H]8[C@H](O)[C@@H](O)[C@@H](O[C@H]1[C@H](O)[C@H]2O)O[C@@H]8CO)O[C@@H]7CO)O[C@@H]6CO)O[C@@H]5CO)O[C@@H]4CO)O[C@@H]3CO,outcome,[1],inactive
same,caspase-3 activation,[2],1.07%
same,outcome,[3],inactive
same,outcome,[4],inactive
same,outcome,[5],inactive
same,outcome,[6],inactive
same,outcome,[7],inactive
same,outcome,[8],inactive
same,Potency,[9],inactive
same,outcome,[10],inactive
same,outcome,[11],inactive
same,outcome,[12],inactive
same,outcome,[13],inactive
same,Potency,[14],inactive
CN(C)CCOC(=O)C(c1ccccc1)C1(O)CCCC1 (configuration not stated),Potency,[14],inactive
